Data published in PubChem BioAssay (NCATS).
Where “and” joins values, the source holds several entries; their conditions need not be identical. Equal entries are not always repeated. Results filed as inconclusive are left out. Where a structure was tested more than once in an assay, its records may differ in their call. Calls of active or inactive are those of the source. Unless noted, calls come from the whole dose curve; as a rule, active = well fitted curve in either direction with a large enough effect (not every such curve was filed as active); inconclusive = small, poorly fitted or top-dose-only effect, or another doubt; inactive = flat fitted curve, though single readings scatter.

Legend:
[1] = AP1 Signaling Pathway (AID 357); details: ME-180 AP-1-bla reporter, EGF-induced, beta-lactamase ratio, 5 h; note: % is set by controls: 0 for no effect and ±100 for the full control effect
Procedure, shortened: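 ME-180 cells with beta-lactamase reporter under AP-1 response element, stimulated with EC50 EGF; compounds tested in titration series, 5 h at 37 °C. CCF4 substrate added 2.5 h at room temperature; 460/530 nm emission ratio gave %activity and AC50.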

[2] = target: Cytochrome P450 1A2 (Homo sapiens) (UniProt P05177); test: p450-cyp1a2 (AID 410; calls by dose curve; note: potency is the fitted concentration of half-maximal effect;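 for activity change, negative = inhibition: -100% = full effect of reference inhibitor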); details: recombinant CYP1A2, luciferin-ME demethylation, luminescence; series mostly up to 25.6 µM
Cytochrome P450 1A2 (Homo sapiens), sequence (P05177 whole entry, looked up): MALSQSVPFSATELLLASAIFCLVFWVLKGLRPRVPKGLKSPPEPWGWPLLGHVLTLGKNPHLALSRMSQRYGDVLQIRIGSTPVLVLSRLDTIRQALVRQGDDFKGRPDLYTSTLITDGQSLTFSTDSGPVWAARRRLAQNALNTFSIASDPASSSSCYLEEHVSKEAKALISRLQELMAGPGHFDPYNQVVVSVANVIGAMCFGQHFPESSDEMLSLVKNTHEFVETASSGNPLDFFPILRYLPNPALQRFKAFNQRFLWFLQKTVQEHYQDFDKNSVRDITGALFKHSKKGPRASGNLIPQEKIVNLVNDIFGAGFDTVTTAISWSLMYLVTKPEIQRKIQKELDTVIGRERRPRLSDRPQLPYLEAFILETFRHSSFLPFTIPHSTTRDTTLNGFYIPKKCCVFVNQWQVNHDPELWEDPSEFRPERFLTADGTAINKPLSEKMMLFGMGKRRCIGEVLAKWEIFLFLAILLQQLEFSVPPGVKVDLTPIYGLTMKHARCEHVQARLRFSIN
Procedure, shortened: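 Inhibition was calculated relative to 57 uM furafylline (full inhibition). The reaction used human CYP1A2 at 20nM with Luciferin-ME at its Km, 100uM, driven by an NADPH-regenerating system for 60 min at room temperature.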

[3] = NFAT Signaling Pathway (AID 444); details: Jurkat NFAT-bla M1, carbachol, beta-lactamase ratio, 5 h;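 note: carbachol stimulus at about its EC50 of 1 µM final; % is set by controls: 0 for no effect and ±100 for the full control effect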
Procedure, shortened: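 Jurkat cells with NFAT-driven β-lactamase reporter and co-expressed M1 receptor, stimulated with carbachol (final 1 uM, ~EC50), compound titration, 5 h at 37 °C. CCF4 loaded 1 h at RT; 460/530 nm ratio gave %activity and AC50.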

[4] = Stat Signaling Pathway (AID 446); details: ME-180 SIE beta-lactamase reporter, IL-6 stimulated, 5 h;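 note: ME-180 cervical cancer cells given 40 pM IL-6 alongside compound; SIE-controlled beta-lactamase reporter measured as 460/530 nm FRET emission ratio; % is set by controls: 0 for no effect and ±100 for the full control effect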
Procedure, shortened: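 ME-180 SIE-bla cells; overnight plating; cpd + IL-6 40 pM, 5 h, 37 C; LiveBLAzer 2.5 h RT; 460/530 nm emission ratio. Normalized to 300 pM IL-6 and 125 nM JAK inhibitor controls.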

[5] = target: Glucocorticoid receptor (Homo sapiens) (UniProt P04150); test: GR-GFP Redistribution (AID 450;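 active = compounds whose dose series gives a full or clear partial fitted curve of increased nuclear translocation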; note: potency is the fitted concentration of half-maximal effect); details: U2OS GR-GFP nuclear translocation, laser cytometry, 2 h
Glucocorticoid receptor (Homo sapiens), sequence (P04150 whole entry, looked up, the tested form may be a part): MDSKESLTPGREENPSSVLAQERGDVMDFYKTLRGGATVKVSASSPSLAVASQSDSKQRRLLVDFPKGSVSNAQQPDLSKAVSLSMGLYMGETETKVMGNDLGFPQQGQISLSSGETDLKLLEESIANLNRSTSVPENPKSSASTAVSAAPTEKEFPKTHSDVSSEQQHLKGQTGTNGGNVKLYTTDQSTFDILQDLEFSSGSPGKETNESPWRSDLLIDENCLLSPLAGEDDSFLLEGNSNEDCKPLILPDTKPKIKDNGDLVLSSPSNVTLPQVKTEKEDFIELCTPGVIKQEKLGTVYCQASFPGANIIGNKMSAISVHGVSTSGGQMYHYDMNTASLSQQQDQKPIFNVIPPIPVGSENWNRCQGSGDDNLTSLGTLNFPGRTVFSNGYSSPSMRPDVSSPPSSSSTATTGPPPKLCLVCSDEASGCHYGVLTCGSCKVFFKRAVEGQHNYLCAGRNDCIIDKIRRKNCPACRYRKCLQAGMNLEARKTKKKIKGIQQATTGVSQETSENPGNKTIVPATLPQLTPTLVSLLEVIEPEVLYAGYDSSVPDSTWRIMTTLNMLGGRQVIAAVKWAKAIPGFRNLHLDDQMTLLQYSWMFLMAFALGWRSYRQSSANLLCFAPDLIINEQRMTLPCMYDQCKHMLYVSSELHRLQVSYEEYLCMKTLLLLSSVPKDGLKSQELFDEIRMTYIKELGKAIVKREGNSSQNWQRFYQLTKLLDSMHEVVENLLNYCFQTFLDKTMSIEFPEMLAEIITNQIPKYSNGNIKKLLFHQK

[6] = target: Glucocorticoid receptor (Homo sapiens) (UniProt P04150); test: GR-EFC Redistribution (AID 451; calls by dose curve; note: potency is the fitted concentration of half-maximal effect); details: CHO-K1 GR-EFC translocation, beta-gal luminescence, 2 h
Procedure, shortened: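 CHO-K1 cells expressing nuclear EA and GR-ED fragments of b-gal; compounds titrated up to 46 uM final, 2 h at 37 C. GR nuclear translocation read as complemented b-gal luminescence after 1 h RT detection.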

[7] = target: Mitogen-activated protein kinase 10 (Mus musculus) (UniProt Q61831); test: JNK3 AlphaScreen Assay (AID 530); details: JNK3 lysate, c-Jun phosphorylation; series mostly up to 57.1 µM;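 note: kinase came from lysate of stimulated human HepG2 cells; signal reports phosphorylation of biotinylated GST-cJun 1-79 at Ser73 with 10 µM ATP; % is set by controls: 0 for no effect and ±100 for the full control effect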
Procedure, shortened: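 qHTS format: compounds tested as titrations against IL-1beta/TNF-alpha-activated HepG2 lysate JNK3 with biotin-GST-cJun substrate and 10 uM ATP at room temperature. Loss of anti-phospho-cJun AlphaScreen signal indicates inhibition.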

[8] = Cell Viability - BJ (AID 421; calls by dose curve;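 note: potency is the fitted concentration of half-maximal effect; cells exposed to compound for 40 hours at 37 °C before readout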); details: BJ fibroblast viability, qHTS
Procedure, shortened: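 Luminescent ATP signal (CellTiter-Glo, 20 min at room temperature) served as the read-out of viable BJ cells after 40 hours of compound treatment. Responses were scaled between DMSO and 100 uM tamoxifen, and AC50 values were obtained by Hill modeling.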

[9] = Cell Viability - Jurkat (AID 426;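 active = dose-dependent loss of cell ATP signal giving a full or clear fitted curve, ranked by lower potency value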; note: potency is the fitted concentration of half-maximal effect); details: qHTS
Procedure, shortened: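 Seed 5000 Jurkat E6-1 cells/well; add compound; incubate 40 hr at 37 °C; add CellTiter-Glo; wait 20 min at room temperature; read luminescence. Fit concentration-response with Hill equation for AC50.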

[10] = Cell Viability - Hek293 (AID 427;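 active = compounds whose dose-response curve shows a full or clear partial loss of cell viability, called from curve shape rather than a numeric limit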;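 note: potency is the fitted concentration of half-maximal effect; cells exposed to compound for 40 hours at 37 °C before reading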); details: qHTS
Procedure, shortened: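 Luminescent ATP read-out (CellTiter-Glo, 20 min RT) after 40 hr compound exposure at 37 °C in complete medium. Signal normalized to DMSO (basal) and 100 uM tamoxifen (100% inhibition); concentration-response fitted with the standard Hill equation to give AC50.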

[11] = Cell Viability - HepG2 (AID 433; calls by dose curve;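 note: potency is the fitted concentration of half-maximal effect; potency for ATP loss meaning cytotoxicity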); details: qHTS
Procedure, shortened: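 In this qHTS format, a 40 h, 37 °C compound incubation of HepG2 cells in complete medium precedes a 20 min CellTiter-Glo step at room temperature. Tamoxifen and doxorubicin serve as positive controls; Hill-equation fits yield AC50.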

[12] = Cell Viability - MRC5 (AID 434; calls by dose curve;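 note: potency is the fitted concentration of half-maximal effect; potency reflects cytotoxicity seen as loss of intracellular ATP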); details: MRC5 lung fibroblast viability, qHTS
Procedure, shortened: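 MRC5 normal human lung fibroblasts, 1500 cells/well, exposed to compound for 40 hr at 37 C. Cellular ATP was read by CellTiter-Glo luminescence; data normalized to DMSO and 100 uM tamoxifen, with AC50 from Hill fits.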

[13] = Cell Viability - SK-N-SH (AID 435; calls by dose curve;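 note: potency is the fitted concentration of half-maximal effect; compound exposure lasted 40 h at 37 °C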); details: SK-N-SH neuroblastoma cell viability qHTS
Procedure, shortened: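 Human neuroblastoma line, 40 h exposure at 37 °C, ATP quantified via luciferase luminescence; DMSO and 100 uM tamoxifen define 0 and 100% inhibition for AC50 fitting.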

[14] = Cell Viability - N2a (AID 540; active = well fitted curve in the direction sought with a large enough effect; an effect the other way counts as inactive or inconclusive;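 note: plate controls were DMSO alone for no effect and tamoxifen control for full effect; nearly all actives have a fitted effect of over 45% in size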); details: N2a mouse neuroblastoma cell viability; activity change, negative = cytotoxicity: at 92.2 µM (top of the series)
Procedure, shortened: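 First, 1500 N2a cells per well incubate 5 hr at 37 °C; next, compounds are added and incubated 40 hr at 37 °C; finally CellTiter-Glo is added and luminescence read after 20 min, with AC50 derived by Hill modeling.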

[15] = Cell Viability - NIH 3T3 (AID 541; active = well fitted curve in the direction sought with a large enough effect; an effect the other way counts as inactive or inconclusive;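 note: plate controls were DMSO alone for no effect and tamoxifen positive control for full effect; nearly all actives have a fitted effect of over 25% in size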); details: NIH 3T3 cell viability, qHTS; activity change, negative = cytotoxicity: at 92.2 µM (top of the series)
Procedure, shortened: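 AC50 values reflect concentration-dependent loss of intracellular ATP in NIH 3T3 cells after 40 hr treatment in complete culture medium, quantified by luciferase-based luminescence.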

[16] = Cell Viability - HUV-EC-C (AID 542; active = well fitted curve in the direction sought with a large enough effect; an effect the other way counts as inactive or inconclusive; note: % is set by controls: 0 for no effect and ±100 for the full control effect; nearly all actives have a fitted effect of over 35% in size); details: HUV-EC-C endothelial cell viability, qHTS; series mostly up to 92.2 µM
Procedure, shortened: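 Decrease in cellular ATP, quantified by luciferase luminescence, reflects toxicity in normal human vascular endothelial HUV-EC-C cells given compound for 40 hr in complete culture medium. Values are AC50s from concentration-response curves.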

[17] = Cell Viability - H-4-II-E (AID 543; active = well fitted curve in the direction sought with a large enough effect; an effect the other way counts as inactive or inconclusive; note: % is set by controls: 0 for no effect and ±100 for the full control effect; nearly all actives have a fitted effect of over 35% in size); details: H-4-II-E rat hepatoma viability; series mostly up to 92.2 µM
Procedure, shortened: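 Here, cytotoxicity is measured in the rat hepatoma line H-4-II-E as loss of intracellular ATP after 40 hr compound treatment, detected by luciferase luminescence.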

[18] = Cell Viability - SH-SY5Y (AID 544; active = well fitted curve in the direction sought with a large enough effect; an effect the other way counts as inactive or inconclusive;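 note: 0% = DMSO alone and -100% = 100 µM tamoxifen; nearly all actives have a fitted effect of over 55% in size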); details: SH-SY5Y neuroblastoma cell viability; series mostly up to 92.2 µM
Procedure, shortened: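 Cytotoxicity is scored as a concentration-dependent fall in intracellular ATP in human SH-SY5Y cells treated 40 hr in complete culture medium. Potency is expressed as AC50 from a Hill equation fit.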

[19] = Cell Viability - Renal Proximal Tubule (AID 545; active = well fitted curve in the direction sought with a large enough effect; an effect the other way counts as inactive or inconclusive;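 note: 0% = DMSO only and -100% = 100 µM tamoxifen; nearly all actives have a fitted effect of over 40% in size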); details: renal proximal tubule cells viability, primary cells of rat origin; series mostly up to 91.7 µM
Procedure, shortened: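 In this qHTS format, normal rat kidney-derived proximal tubule cells in complete culture medium receive compound titrations, then sit 40 hours at 37 °C before luciferase-based ATP quantitation; potency is reported as AC50 from concentration-response curves.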

Which activity change, negative = inhibition ([1]; at 17.2 µM (top of the series)) does the source give for `CCN(CC)CCNC(=O)c1cc(Cl)c(N)cc1OC` here?
The activity change, negative = inhibition was 0.248% (inactive) and 1.7% (inactive).

What about the activity change, negative = inhibition ([1]; at 38 µM (top of the series)) of the same compound?
The activity change, negative = inhibition was 17% (inactive).

What about the Potency [2] of the same compound?
The Potency was 15.8 µM (active).

And the activity change, negative = inhibition ([3]; at 17.2 µM (top of the series))?
The activity change, negative = inhibition was -0.325% (inactive) and -6.2% (inactive).

What about the activity change, negative = inhibition ([3]; at 38 µM (top of the series)) of the same compound?
Its activity change, negative = inhibition is 4.1% (inactive).

And the activity, negative = inhibition ([4]; at 17.2 µM (top of the series))?
The activity, negative = inhibition was 16.4% (inactive) and -2.07% (inactive).

What about the activity, negative = inhibition ([4]; at 38 µM (top of the series)) of the same compound?
Its activity, negative = inhibition is -26.6% (inactive).

What does the source list for `NC(N)=NCCC[C@H](N)C(=O)O`?
activity change, negative = inhibition ([1]; at 38 µM (top of the series)): -0.498% (inactive); Potency [2]: inactive and 31.6 µM (active); activity change, negative = inhibition ([3]; at 38 µM (top of the series)): -0.248% (inactive); Potency [5]: > 46 µM (inactive); Potency [6]: > 46 µM (inactive)

What does the source list for `CCn1cc(C(=O)O)c(=O)c2cnc(N3CCNCC3)nc21`?
activity change, negative = inhibition ([1]; at 17.2 µM (top of the series)): 8.66% (inactive) and 0.464% (inactive); Potency [2]: inactive; activity change, negative = inhibition ([3]; at 17.2 µM (top of the series)): -4.81% (inactive); activity, negative = inhibition ([4]; at 17.2 µM (top of the series)): 3.23% (inactive) and 2.72% (inactive); Potency [7]: inactive

For `CNCCCC1c2ccccc2C=Cc2ccccc21`, which activity change, negative = inhibition ([1]; at 17.2 µM (top of the series)) is on record?
The activity change, negative = inhibition was -3.44% (inactive) and 2.28% (inactive).

What about the Potency [2] of the same compound?
Its Potency is “inactive”.

And the activity change, negative = inhibition ([3]; at 17.2 µM (top of the series))?
The activity change, negative = inhibition was -94% (active).

What about the activity, negative = inhibition ([4]; at 17.2 µM (top of the series)) of the same compound?
Its activity, negative = inhibition is -10.4% (inactive) and -15.8% (inactive).

What about the activity, negative = inhibition ([4]; at 38 µM (top of the series)) of the same compound?
Its activity, negative = inhibition is -9.63% (inactive).

And the Potency [5]?
The Potency was > 46 µM (inactive) and > 20.6 µM (inactive).

And the Potency [6]?
The Potency was > 46 µM (inactive) and > 20.6 µM (inactive).

What about the Potency [7] of the same compound?
Its Potency is “inactive”.

Which activity change, negative = inhibition ([1]; at 17.2 µM (top of the series)) does the source give for `C#CCN(C)Cc1ccccc1` here?
Its activity change, negative = inhibition is -4.72% (inactive) and 6.12% (inactive).

What about the activity change, negative = inhibition ([1]; at 38 µM (top of the series)) of the same compound?
Its activity change, negative = inhibition is 1.9% (inactive).

And the Potency [2]?
Its Potency is “inactive”.

And the activity change, negative = inhibition ([3]; at 17.2 µM (top of the series))?
Its activity change, negative = inhibition is 4.68% (inactive) and -0.725% (inactive).

What about the activity change, negative = inhibition ([3]; at 38 µM (top of the series)) of the same compound?
Its activity change, negative = inhibition is 4.11% (inactive).

What about the activity, negative = inhibition ([4]; at 17.2 µM (top of the series)) of the same compound?
The activity, negative = inhibition was 8.61% (inactive) and -2.46% (inactive).

And the Potency [5]?
Its Potency is > 46 µM (inactive) and > 20.6 µM (inactive).

What about the Potency [6] of the same compound?
The Potency was > 46 µM (inactive) and > 20.6 µM (inactive).

And the Potency [7]?
The Potency was “inactive”.

Which activity change, negative = inhibition ([1]; at 17.2 µM (top of the series)) does the source give for `N=c1c[n+](N2CCOCC2)[n-]o1` here?
Its activity change, negative = inhibition is 18.9% (inactive).

What about the activity change, negative = inhibition ([1]; at 38 µM (top of the series)) of the same compound?
The activity change, negative = inhibition was 9.68% (inactive).

And the activity change, negative = inhibition ([3]; at 38 µM (top of the series))?
Its activity change, negative = inhibition is 3.52% (inactive).

What about the activity, negative = inhibition ([4]; at 17.2 µM (top of the series)) of the same compound?
The activity, negative = inhibition was 4.68% (inactive).

And the activity, negative = inhibition ([4]; at 38 µM (top of the series))?
Its activity, negative = inhibition is -10.2% (inactive).

What about the Potency [5] of the same compound?
Its Potency is > 46 µM (inactive) and > 20.6 µM (inactive).

And the Potency [6]?
The Potency was > 46 µM (inactive).

For `Nc1cc(=O)[nH]c(N)n1`, which activity change, negative = inhibition ([1]; at 38 µM (top of the series)) is on record?
Its activity change, negative = inhibition is -5.58% (inactive).

And the Potency [2]?
The Potency was “inactive”.

And the activity change, negative = inhibition ([3]; at 38 µM (top of the series))?
The activity change, negative = inhibition was -0.946% (inactive).

And the activity, negative = inhibition ([4]; at 38 µM (top of the series))?
Its activity, negative = inhibition is 1.02% (inactive).

With `Cc1cc(CC(=O)O)n(C)c1C(=O)c1ccc(Cl)cc1` as the compound, how does the activity change, negative = inhibition ([1]; at 17.2 µM (top of the series)) read?
The activity change, negative = inhibition was 2.5% (inactive).

What about the Potency [8] of the same compound?
Its Potency is > 92 µM (inactive).

And the Potency [9]?
The Potency was > 92 µM (inactive).

And the Potency [10]?
The Potency was > 92 µM (inactive).

What about the Potency [11] of the same compound?
The Potency was > 92 µM (inactive).

And the Potency [12]?
The Potency was > 92 µM (inactive).

What about the Potency [13] of the same compound?
Its Potency is > 92 µM (inactive).

What about the activity change, negative = inhibition ([3]; at 17.2 µM (top of the series)) of the same compound?
The activity change, negative = inhibition was 1.18% (inactive).

What about the activity, negative = inhibition ([4]; at 17.2 µM (top of the series)) of the same compound?
The activity, negative = inhibition was 8.99% (inactive).

And the Potency [5]?
The Potency was > 20.6 µM (inactive).

And the Potency [6]?
Its Potency is > 20.6 µM (inactive).

And the Potency [7]?
The Potency was “inactive”.

And the activity change, negative = cytotoxicity [14]?
Its activity change, negative = cytotoxicity is -9.12% (inactive).

What about the Potency [15] of the same compound?
The Potency was “inactive”.

And the Potency [16]?
The Potency was “inactive”.

What about the Potency [17] of the same compound?
Its Potency is “inactive”.

And the Potency [18]?
Its Potency is “inactive”.

What about the Potency [19] of the same compound?
The Potency was “inactive”.
